Assay outcomes (PubChem BioAssay)
A selection: hits, their analogues and other compounds. The true share with any hit is near 8.1%.
ELG1 DNA repair – ELG1-dependent DNA repair inhibition. AID 504467. HEK293T ELG1-luciferase reporter, luminescence, 16 h; DNA damage induced by 5-fluorouridine. 330,000 compounds, 2.3% hits. Potency, µM (series often up to 46.1 µM), for the others: at the top dose activity change, negative = inhibition, actives largely listed as inhibitors; note: % is set by controls: 0 for no effect and ±100 for the full control effect; nearly all actives have a fitted effect of over 55% in size
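5-Fluorouridine DNA damage + compound/DMSO, 2,000 cells/well, 16 h, 37 °C/5% CO2. ONE-Glo, 30 min RT, luminescence. Readout = decrease in reporter signal.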
KB-V1 MDR tox – kills drug-selected multidrug resistant KB-V1 cells. KB-V1 MDR cells viability, CellTiter-Glo, 72 h. 400,000 compounds, 3.4% hits. AID 1347076. Potency, µM (doses to about 46.1 µM), actives largely listed as cytotoxic; note: % is set by controls: 0 for no effect and ±100 for the full control effect; nearly all actives have a fitted effect of over 60% in size
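Potencies derive from concentration-effect curves fitted to normalized luminescence (CellTiter-Glo) of KB-V1 cells treated for 72 h at 37 degrees C in phenol-red-free DMEM containing 10% FBS.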
MCF10A rerep – induces DNA re-replication in MCF 10a normal breast cells; MCF 10A DNA re-replication, Hoechst nuclear intensity, 48 h; Potency, µM (top dose mostly 46.1 µM), for inactives: top-dose activity, positive = re-replication, actives largely listed as activators; 350,000 compounds, 2.9% hits; note: % of control where 0% means no effect; nearly all actives have a fitted effect of over 50% in size
KB-3-1 cytotox – kills parental KB-3-1 adenocarcinoma cells; AID 1347075; KB-3-1 viability, CellTiter-Glo ATP luminescence, 72 h; 400,000 compounds, 1.4% hits; Potency, µM (top dose mostly 46.1 µM), actives largely listed as cytotoxic; note: % is set by controls: 0 for no effect and ±100 for the full control effect; nearly all actives have a fitted effect of over 60% in size
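KB-3-1 parental drug-naive adenocarcinoma cells in DMEM/10% FBS, incubated 72 h at 37 C with pin-transferred compounds across a concentration series. Viability by CellTiter-Glo luminescence; concentration-response curves fitted after normalization.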
SW480 rerep – inducers of DNA re-replication in SW480 colon cancer cells. Potency, µM (titrated, usually from 46.1 µM), inactives show top-dose re-replication activation, usual class: activators. AID 624297. 340,000 compounds, 1.8% hits. SW480 DNA re-replication, Hoechst DNA content imaging, 48 h; note: % of control where 0% means no effect; nearly all actives have a fitted effect of over 55% in size
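Image-based DNA-content assay: after two days of treatment, nuclei were labelled with the DNA dye Hoechst and imaged, and hits were compounds raising the count of nuclei showing high fluorescence intensity.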
* = called active by the depositor; i = inactive; ? = inconclusive; / = no result shown. Calls come from the whole dose curve; as a rule, active = well fitted curve in the direction sought with a large enough effect; inconclusive = small, poorly fitted or top-dose-only effect, or another doubt; inactive = no such curve, though single readings can be large; an effect the other way counts as inactive or inconclusive. Potency is the fitted concentration of half-maximal effect.

SMILES | ELG1 DNA repair | KB-V1 MDR tox | MCF10A rerep | KB-3-1 cytotox | SW480 rerep
Cn1c(N)c(C(=O)COC(=O)c2ccc(Cl)c(S(=O)(=O)N3CCCCC3)c2)c(=O)n(C)c1=O | ? | 21µM* | ? | i | 22%
O=C(CSc1nc(-c2ccccc2)c(-c2ccccc2)o1)NC1CCS(=O)(=O)C1 (stereo not drawn) | 23µM* | i | 9% | i | -3%
COc1ccc(OC)c(-c2cc(C(=O)Nc3c(C)nn(Cc4ccccc4Cl)c3C)no2)c1 | 0% | i | 15% | ? | 11%
Cc1ccc(OCC(=O)Nc2ccc(N3CCCC3)cc2)cc1C | ? | i | 1% | i | 0%
Cn1c(=O)c2nc(NCc3ccccc3)cnc2n(C)c1=O | 5% | 18µM* | 0% | i | 1%
CCOC(=O)C1=C(C)NC(C)=C(C(=O)OCC)C1/C=C/c1ccccc1OC | ? | 21µM* | ? | i | 23µM*
O=C(Nc1ccc(F)cc1F)C1CCN(C(=O)c2cnn(-c3ccccc3)c2-n2cccc2)CC1 | / | i | / | i | /
FC(F)(F)c1cc(-c2ccccc2)nc(N2CCCCC2)n1 | 10% | i | ? | i | -13%
O=S1(=O)CC(N2CC=CC2)CN1Cc1cn(Cc2cccc(Cl)c2)nn1 (stereo not drawn) | / | i | / | i | /
Cn1nc(-c2ccccn2)nc2c(=O)n(C)c(=O)nc1-2 | ? | i | 2.9µM* | ? | 0.82µM*
COc1ccc(NC(=O)CC2C(=O)Nc3ccccc3N2CC(=O)N2CCCC2)cc1 (stereo not drawn) | 0% | i | 3% | i | 2%
CC1CN(c2ccc([N+](=O)[O-])c(NCCOc3ccccc3)c2)CC(C)N1 (stereo not drawn) | 12% | ? | 17% | i | 2%
O=C(OCc1ccccc1)N(CCCCN(CCCNCc1ccccc1)C(=O)OCc1ccccc1)CCCNCc1ccccc1 | / | ? | 5.8µM* | 16µM* | ?
O=C(CSc1ccccc1)NCc1ccc2c(c1)CCN2C(=O)c1ccc(F)cc1 | / | i | / | i | /
COc1ccc(Nc2nc(N3CCOCC3)nc(N3CCOCC3)n2)c(OC)c1 | ? | i | 17% | i | -12%
Cc1ccc(Cl)cc1N1CCN(CC(=O)NC2CCCc3ccccc32)CC1 (stereo not drawn) | -14% | ? | ? | ? | 16%
CCOc1ccc(C(F)(F)F)cc1NC(=O)COc1ccc(C(F)(F)F)cc1[N+](=O)[O-] | -2% | i | 5% | i | -1%
Cc1cc(C)n(C(C)CC(=O)Nc2ccc(Cl)cc2C)n1 (stereo not drawn) | / | i | / | i | /
CN(C)S(=O)(=O)c1ccc(N2C(=O)CC2(/C=C/c2ccccc2)C(=O)NC2CCCC2)cc1 (stereo not drawn) | -7% | 5.2µM* | -69% | i | -1%
COc1ccccc1C(=O)Nc1nnc(SCC(=O)Nc2ccc3c(c2)oc2ccccc23)s1 | ? | 18µM* | 3% | i | 0%
COCCNC(=O)c1cnn2c(C(F)F)cc(-c3ccccc3)nc12 | ? | i | ? | i | 15µM*
Cc1ccc(NNC(=O)c2cc(C)on2)c(C)c1 | ? | i | 20% | i | -10%
CC(=O)OCCCNc1cc(Sc2ccc(Cl)cc2)c2nonc2c1[N+](=O)[O-] | -18% | i | 4.6µM* | i | /
COc1c(Cl)cc(C(=O)Nc2cccc(-c3nc4ccccc4[nH]3)c2)cc1Cl | / | 21µM* | / | ? | /
CCN(CC)c1ccc(/C=N\NC(=O)c2cccc3cc[nH]c23)cc1 | ? | 13µM* | 15µM* | 23µM* | 23µM*
Nc1ccc(C(=O)n2c3ccccc3c3ccccc32)cc1 | 6% | 1.8µM* | ? | 2.3µM* | 3.3µM*
O=C(Cn1cnc2c(cnn2-c2ccc(F)cc2)c1=O)NCc1ccco1 | -29% | 8.2µM* | 15µM* | 9.2µM* | ?
Cc1ccccc1N(CC(=O)NCCc1ccccc1)C(=O)c1csnn1 | -1% | i | 0% | i | 0%
CCCCc1cc(=O)oc2cc(OC(C)C(=O)NCC3CCC(C(=O)O)CC3)c(Cl)cc12 (stereo not drawn) | 6% | i | ? | i | ?
COc1ccc(NC(=O)c2cc3ccccc3o2)cc1S(=O)(=O)N1CCCCC1 | 21µM* | i | ? | i | ?
